In test [1] the test system is Wnt5a (protein binding on small-molecule microarray). Briefly: small molecules binding Wnt5a protein – biophysical, small-molecule microarray, 635/667 nm fluorescence, primary screen (AID 1142).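 Also: fluorescence read at 667 nm with signal to noise per printed feature.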 Particulars: 635 nm fluorescence, higher = more signal.
Test [2] can be described thus: ATP-based viability of Huh7 replicon cells – cell-based, CellTiter-Glo luminescence, basal, 48 h, cytotoxicity control for HCV replication inhibitor project, primary screen (AID 1143).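 Also: Huh7 hepatoma cells carrying a hepatitis C replication reporter with no stimulus; test concentration not given here.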 The note with it: higher = more signal, called active from +8 up or from −8 down. Background: In antiviral work, replicon cells carry a viral genome segment that copies itself.
Test [3] in a line: Pseudomonas biofilm growth suppression – PAO1 strain, BacTiter-Glo luminescence, LB-PBS, primary screen (AID 1144). The note with it: P. aeruginosa PAO1 biofilm, 12 h, higher = more signal.
Test [4] can be described thus: basal CRE-LacZ reporter activity in PC12 – cell-based, unstimulated, primary screen (AID 1145). The note with it: no forskolin, luminescence, 4.5 h, higher = more signal, called active from +8 up or from −8 down.
Test [5] in a line: forskolin-driven CRE-LacZ activity in PC12 – cell-based, CRE-LacZ reporter, forskolin-stimulated, primary screen (AID 1146).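 Also: PC12 cells with 6xCRE LacZ reporter stimulated by forskolin 10 µM; beta-galactosidase reporter signal reflecting CREB driven transcription.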 Particulars: luminescence, 4.5 h, higher = more signal, called active from +8 up or from −8 down.
Test [6] addresses Streptavidin (Streptomyces avidinii) (UniProt P22629). As to the kind of experiment: compounds binding control protein streptavidin – biophysical, small-molecule microarray, 635/667 nm fluorescence, artefact control for SMM compound annotation, primary screen (AID 1147).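 Also: signal reflects streptavidin binding to arrayed compounds as a control protein.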 Particulars: higher = more signal.
The nature of test [7]: probe aInhba binding on compound microarray – biochemical, small-molecule microarray, 635/667 nm fluorescence, primary screen (AID 1148).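 Also: score merges 667nm spot fluorescence with signal-to-noise for antibody binding to printed compounds.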 The note with it: higher = more signal.
The target of test [8] is Torsin-1A (Homo sapiens) (UniProt O14656). As to the kind of experiment: TOR1A wild-type binding on microarray – cell lysate, small-molecule microarray, lysate, 635/667 nm, primary screen (AID 1149). Particulars: COS7 hTOR1A-WT lysate, 635 nm fluorescence, higher = more signal.
Sequence of Torsin-1A (Homo sapiens) (O14656 whole entry, looked up): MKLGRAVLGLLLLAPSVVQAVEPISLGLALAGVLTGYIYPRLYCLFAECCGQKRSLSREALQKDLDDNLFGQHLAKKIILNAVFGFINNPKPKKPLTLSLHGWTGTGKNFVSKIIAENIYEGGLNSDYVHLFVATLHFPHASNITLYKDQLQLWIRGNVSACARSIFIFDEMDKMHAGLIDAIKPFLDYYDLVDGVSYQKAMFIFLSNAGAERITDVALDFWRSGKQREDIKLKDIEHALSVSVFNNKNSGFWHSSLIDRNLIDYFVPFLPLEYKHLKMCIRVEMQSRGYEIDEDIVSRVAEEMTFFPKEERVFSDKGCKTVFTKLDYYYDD
For test [9] the target is unchanged. As to the kind of experiment: torsin A mutant lysate binding on microarrays – cell lysate, small-molecule microarray, COS7 lysate, 635/667 nm fluorescence, primary screen (AID 1150).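 Also: score pools 667 nm emission and signal to noise measuring lysate protein binding.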 Particulars: COS7 hTOR1A mutant lysate, 635 nm fluorescence, higher = more signal.
Test [10] has as its system Sonic hedgehog protein (Shh). As to the kind of experiment: Sonic hedgehog microarray binding compounds – biochemical, small-molecule microarray, 635/667 nm fluorescence, primary screen (AID 1151).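 Also: Shh protein binding to compounds spotted on small-molecule microarray slides; score combines spot fluorescence intensity with signal-to-noise across triplicate slides.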 Particulars: 635 nm fluorescence, higher = more signal.
Test [11] is described as follows: optical density shifts of acrAB sulA E. coli – strain DRC41, OD650, 48 h, E. coli filamentation inducer project, primary screen (AID 1152).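 Also: E. coli MC1000 strain DRC41 lacking acrAB efflux pump and sulA.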 The note with it: higher = more signal, called active from +8 up or from −8 down.
Test [12] in a line: probe aLefty1 binding on compound microarray – biochemical, small-molecule microarray, 635/667 nm fluorescence, primary screen (AID 1153).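 Also: score merges spot fluorescence with signal-to-noise ratio from the scanned slide images.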 Particulars: higher = more signal.
Test [13] is described as follows: plasmodial surface anion channel blockers, osmotic lysis – cell-based, P. falciparum Indochina, OD700, 1 h, primary screen (AID 1154). Particulars: P. falciparum Indochina infected RBC osmotic lysis, higher = more signal, called active from +8 up or from −8 down.
A short description of test [14]: plasmodial surface anion channel blockers, osmotic lysis – cell-based, P. falciparum Indochina, OD700, 2 h, primary screen (AID 1155).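 Also: lysis reports solute entry through the parasite surface anion channel PSAC.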 The note with it: P. falciparum Indochina infected erythrocytes, higher = more signal, called active from +8 up or from −8 down.
Test [15] in a line: changes in parasitized red cell lysis, either direction – P. falciparum Indochina, OD700, 3 h, PSAC antagonist project, primary screen (AID 1156). Particulars: P. falciparum-infected erythrocytes, osmotic lysis, higher = more signal, called active from +8 up or from −8 down.
Test [16] can be described thus: plasmodial surface anion channel blockers, osmotic lysis – cell-based, P. falciparum Indochina, OD700, 18 h, primary screen (AID 1157). The note with it: P. falciparum Indochina infected erythrocytes, osmotic lysis OD700, 18 h; higher = more signal, called active from +8 up or from −8 down.
The nature of test [17]: S6 kinase pathway phospho-S6 level changes – cell-based, A549, cytoblot, luminescence, serum-stimulated, primary screen (AID 1158).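 Also: serum-stimulated A549 lung adenocarcinoma cells; signal is phosphorylated S6 detected by cytoblot immunostaining with HRP secondary.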 Particulars: 5 h, higher = more signal.
Test [18] concerns the target NADPH oxidase 2 (Homo sapiens) (UniProt P04839). As to the kind of experiment: compounds shifting NOX2 Amplex Red fluorescence – cell-based, HEK293-NOX2, PMA-stimulated, NOX inhibitor project, primary screen (AID 1159). Also: test concentration not given here. The note with it: 45 min, higher = more signal, called active from +8 up or from −8 down.
In test [19] the target is NADPH oxidase 4 (Homo sapiens) (UniProt Q9NPH5). As to the kind of experiment: compounds shifting NOX4 Amplex Red fluorescence – cell-based, HEK293-NOX4, tetracycline-induced, NOX inhibitor project, primary screen (AID 1160). Particulars: HEK293-NOX4, Amplex Red H2O2 fluorescence, 45 min; higher = more signal, called active from +8 up or from −8 down.
Sequence of NADPH oxidase 4 (Homo sapiens) (Q9NPH5 whole entry, looked up): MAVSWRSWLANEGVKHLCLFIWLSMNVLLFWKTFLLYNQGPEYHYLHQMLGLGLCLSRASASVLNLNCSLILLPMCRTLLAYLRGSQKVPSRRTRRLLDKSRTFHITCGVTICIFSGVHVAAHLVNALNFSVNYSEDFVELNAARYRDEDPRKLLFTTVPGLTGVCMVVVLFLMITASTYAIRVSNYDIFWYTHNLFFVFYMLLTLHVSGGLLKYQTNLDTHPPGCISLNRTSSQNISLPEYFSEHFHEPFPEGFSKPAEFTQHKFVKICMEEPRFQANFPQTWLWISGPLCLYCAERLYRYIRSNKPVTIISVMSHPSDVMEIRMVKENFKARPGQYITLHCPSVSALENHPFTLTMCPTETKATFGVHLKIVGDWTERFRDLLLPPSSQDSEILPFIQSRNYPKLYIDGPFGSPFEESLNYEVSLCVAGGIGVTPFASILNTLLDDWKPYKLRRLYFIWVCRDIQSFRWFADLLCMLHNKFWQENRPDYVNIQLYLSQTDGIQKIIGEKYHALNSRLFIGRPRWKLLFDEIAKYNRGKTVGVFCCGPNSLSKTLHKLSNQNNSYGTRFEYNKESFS
Test [20] has as its target NADPH oxidase 5 (Homo sapiens) (UniProt Q96PH1). As to the kind of experiment: compounds shifting NOX5 Amplex Red fluorescence – cell-based, HEK293-NOX5, NOX inhibitor project, primary screen (AID 1161). Particulars: HEK293-NOX5, ionomycin, 45 min, higher = more signal.

Active and inactive are the calls of the source. Unless noted, no rule for the calls is given here.

Sequence of Streptavidin (Streptomyces avidinii) (P22629 whole entry, looked up): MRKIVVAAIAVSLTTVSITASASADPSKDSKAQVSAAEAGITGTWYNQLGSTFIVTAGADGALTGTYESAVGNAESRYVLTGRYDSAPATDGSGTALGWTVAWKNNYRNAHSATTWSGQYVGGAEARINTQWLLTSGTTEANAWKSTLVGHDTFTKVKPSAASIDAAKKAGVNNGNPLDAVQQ
Sequence of NADPH oxidase 2 (Homo sapiens) (P04839 whole entry, looked up): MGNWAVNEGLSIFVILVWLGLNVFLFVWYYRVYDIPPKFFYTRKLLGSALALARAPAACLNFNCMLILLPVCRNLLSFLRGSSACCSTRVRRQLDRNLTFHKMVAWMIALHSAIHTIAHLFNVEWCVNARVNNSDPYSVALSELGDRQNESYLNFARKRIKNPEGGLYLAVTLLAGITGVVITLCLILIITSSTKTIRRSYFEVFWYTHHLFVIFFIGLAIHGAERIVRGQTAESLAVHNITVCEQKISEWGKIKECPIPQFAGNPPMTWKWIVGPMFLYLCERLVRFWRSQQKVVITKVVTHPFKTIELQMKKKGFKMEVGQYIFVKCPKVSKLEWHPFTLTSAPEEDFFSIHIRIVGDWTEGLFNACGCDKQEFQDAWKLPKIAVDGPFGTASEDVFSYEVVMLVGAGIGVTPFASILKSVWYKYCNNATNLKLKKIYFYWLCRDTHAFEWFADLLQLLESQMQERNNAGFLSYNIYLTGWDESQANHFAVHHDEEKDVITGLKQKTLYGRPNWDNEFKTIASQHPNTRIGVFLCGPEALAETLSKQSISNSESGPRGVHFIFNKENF
Sequence of NADPH oxidase 5 (Homo sapiens) (Q96PH1 whole entry, looked up): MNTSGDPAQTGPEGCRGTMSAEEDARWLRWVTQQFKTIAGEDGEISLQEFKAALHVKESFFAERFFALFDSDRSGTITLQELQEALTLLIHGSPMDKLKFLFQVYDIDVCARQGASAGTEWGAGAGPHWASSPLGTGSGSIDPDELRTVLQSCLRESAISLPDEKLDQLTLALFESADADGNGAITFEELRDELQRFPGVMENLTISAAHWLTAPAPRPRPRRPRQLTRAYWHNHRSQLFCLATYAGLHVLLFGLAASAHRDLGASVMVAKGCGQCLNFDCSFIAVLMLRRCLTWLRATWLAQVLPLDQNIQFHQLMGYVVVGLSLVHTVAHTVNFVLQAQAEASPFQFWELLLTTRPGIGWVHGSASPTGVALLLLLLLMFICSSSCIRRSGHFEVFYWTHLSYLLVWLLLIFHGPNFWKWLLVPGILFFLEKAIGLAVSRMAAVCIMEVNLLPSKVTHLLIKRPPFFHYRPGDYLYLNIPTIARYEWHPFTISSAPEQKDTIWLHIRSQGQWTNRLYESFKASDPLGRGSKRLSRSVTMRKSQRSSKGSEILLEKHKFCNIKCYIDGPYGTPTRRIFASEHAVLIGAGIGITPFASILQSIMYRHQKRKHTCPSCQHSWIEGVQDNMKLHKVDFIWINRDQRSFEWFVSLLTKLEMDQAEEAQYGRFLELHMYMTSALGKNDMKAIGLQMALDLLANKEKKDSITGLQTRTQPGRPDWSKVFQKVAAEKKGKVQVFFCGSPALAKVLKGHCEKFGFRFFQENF

Regarding `CCOC(=O)C[C@H]1[C@H](OC(=O)c2cc3ccccc3oc2=O)[C@@H](NC(=O)Cc2ccc(OC)cc2)c2cc(OCCCO)ccc2N1C(=O)Cc1ccc(OC)cc1`, the composite z-score in test [1] was 0.0746; in test [6], 0.55; in [7], -0.185; with Torsin-1A (Homo sapiens) [8], 0.332; in the test with Torsin-1A (Homo sapiens) [9], 0.839; in test [10], 1.27. The compound also registered a composite z-score in test [12] of 1.28. Besides, the z-score in [2] was -1.5 (inactive); in [3], -0.783 (inactive); in test [4] it was -0.0558 (inactive); in test [5], -1.59 (inactive); in test [11], 0.983 (inactive); in [13], 6.34 (inactive). Moreover, the z-score in test [14] was -1.26 (inactive); in [15] it was -0.456 (inactive); in [16] it was -2.42 (inactive); in test [17], 1.32; in test [18] it was 1.38 (inactive); in test [19] it was 1.52 (inactive). In test [20], the z-score is 0.991.

As for `CC(=O)NCCCC[C@@H]1NC(=O)[C@H]2C[C@@H](C(=O)O)[C@@H](c3cccc(OCCO)c3)N2C1=O`, the composite z-score in test [1] was 0.847; in [6] it was 1.62; in [7], -0.153; with Torsin-1A (Homo sapiens) [8], 1.33; with Torsin-1A (Homo sapiens) [9], 1.24; in test [10] it was 1.59. The compound also displayed a composite z-score in test [12] of 0.189. Moreover, the z-score in test [2] is -0.353 (inactive); in test [3] it was -0.814 (inactive); in [4], 1.94 (inactive); in [5], 0.0364 (inactive); in [11] it was -0.442 (inactive); in test [13], 1.15 (inactive). Moreover, the z-score in [14] is 0.821 (inactive); in test [15] it was -1.42 (inactive); in [16], 0.253 (inactive); in [17], 0.435; in [18], 0.956 (inactive); in test [19], 0.197 (inactive). Besides, the z-score in test [20] was -0.0358.

Consider `O=C1C[C@@](C(=O)NCC(F)(F)F)(c2ccc([N+](=O)[O-])cc2)[C@@H](c2ccc(CO)cc2I)N1CC12CC3CC(CC(C3)C1)C2`, for which the composite z-score in [1] is 0.437; in test [6] it was 0.229; in test [7], 0.0167; with Torsin-1A (Homo sapiens) [8], -0.286; in the test with Torsin-1A (Homo sapiens) [9], -0.251; in [10], 1.53. The same compound had a composite z-score in [12] of 0.383. The z-score is -5.73 (inactive) in test [2]; -1.44 (inactive) in test [3]; 0.558 (inactive) in test [4]; -1.01 (inactive) in test [5]; 0.662 (inactive) in [11]; 22.4 (active) in [13]. The z-score in [14] is 5.06 (inactive); in test [15], -0.0836 (inactive); in test [16], 0.69 (inactive); in test [17], 2.26; in test [18] it was 1 (inactive); in [19] it was -0.564 (inactive). In addition, in test [20], the z-score was determined as 0.733.

In the case of `C=CCNC(=O)[C@@H]1[C@H]2C(=O)O[C@H](c3ccccc3)[C@H](c3ccccc3)N2[C@H](c2ccc(O)cc2)[C@@]12C(=O)N(C(=O)OCCOC)c1ccc(C#CCC(C(=O)OC)C(=O)OC)cc12`, the composite z-score in test [1] is 0.259; in test [6], 0.0198; in test [7], 0.0074; with Torsin-1A (Homo sapiens) [8], 0.586; with Torsin-1A (Homo sapiens) [9], 1.3; in [10], 1.37. In addition, the composite z-score in [12] amounted to 0.0026. Also, the z-score was -3.02 (inactive) in test [2]; 0.132 (inactive) in test [3]; -0.438 (inactive) in test [4]; 0.416 (inactive) in [5]; 1.17 (inactive) in test [11]; 2.41 (inactive) in test [13]. The z-score was 0.225 (inactive) in [14]; -0.451 (inactive) in test [15]; 0.393 (inactive) in [16]; 0.0945 in test [17]; 0.932 (inactive) in test [18]; 0.584 (inactive) in test [19]. In addition, the z-score in test [20] was 0.831.

For the compound `[N-]=[N+]=NCc1ccccc1C[C@]1(C(=O)N2CCCCC2)COC(c2ccc(OCCCO)cc2)=N1`, the composite z-score in test [1] is 0.114; in test [6], 0.997; in test [7] it was -0.441; with Torsin-1A (Homo sapiens) [8], 0.555; with Torsin-1A (Homo sapiens) [9] it was 0.278; in [10], 0.349. Moreover, the composite z-score in test [12] is -0.543. Moreover, the z-score was -4.72 (inactive) in [2]; -0.919 (inactive) in test [3]; 1.93 (inactive) in test [4]; 1.43 (inactive) in test [5]; 2.89 (inactive) in test [11]; 29.2 (active) in test [13]. Further, the z-score in test [14] was 19.5 (active); in [15], 4.13 (inactive); in test [16], 2.11 (inactive); in [17] it was -0.305; in test [18], -1.66 (inactive); in test [19] it was 0.0299 (inactive). For the same compound, the z-score in test [20] was -1.38.

Consider `CCCCC(=C=CC[C@H](O)c1cccc(OCCO)c1)C[C@H](O)c1cc(Cl)cc(Cl)c1O`, for which the composite z-score in [1] is 0.252; in [6] it was 0.428; in test [7] it was -0.0675; with Torsin-1A (Homo sapiens) [8] it was 0.437; with Torsin-1A (Homo sapiens) [9] it was 0.906; in test [10], 1.84. Also, the composite z-score in [12] is 0.0999. Also, the z-score in [2] was -0.705 (inactive); in test [3] it was -0.915 (inactive); in test [4] it was 1.66 (inactive); in test [5] it was 0.0904 (inactive); in test [11], 0.513 (inactive); in test [13], 22 (active). The z-score is 5.56 (inactive) in [14]; 0.718 (inactive) in test [15]; 1.48 (inactive) in [16]; 0.295 in test [17]; -2.45 (inactive) in [18]; -1.46 (inactive) in test [19]. Also, the z-score in [20] was -2.02.

On to `C=C[C@@H](CO)NS(=O)(=O)c1ccc(Br)cc1`, for which the composite z-score in [1] is 0.236; in test [6], -0.232; in test [7] it was -0.154; with Torsin-1A (Homo sapiens) [8] it was -0.0176; in the test with Torsin-1A (Homo sapiens) [9] it was -0.354; in [10], -0.317. Besides, the composite z-score in test [12] is -0.239. In addition, the z-score was -2.14 (inactive) in test [2]; -1.74 (inactive) in [3]; 1.54 (inactive) in test [4]; -0.52 (inactive) in test [5]; 3.75 (inactive) in test [11]; -0.398 (inactive) in [13]. The z-score was -0.68 (inactive) in test [14]; -1.12 (inactive) in [15]; -1.81 (inactive) in [16]; 1.36 in test [17]; 0.908 (inactive) in test [18]; 1.05 (inactive) in test [19]. Also, in test [20], the z-score worked out at 1.44.

Consider `COc1c(C)cc(-c2nc(-c3ccccc3)c3c(c2C)CO[Si]3(C(C)C)C(C)C)cc1C`, for which the composite z-score in test [1] is 0.302; in [6], -0.0316; in test [7], -0.0604; in the test with Torsin-1A (Homo sapiens) [8] it was -0.0284; in the test with Torsin-1A (Homo sapiens) [9], 0.0463; in [10], 0.419. Further, the composite z-score in test [12] stood at 0.0505. Moreover, the z-score in [2] is -0.59 (inactive); in [3], 0.306 (inactive); in [4], 0.54 (inactive); in test [5], 0.456 (inactive); in test [11], -1.31 (inactive); in test [13] it was 0.614 (inactive). In addition, the z-score was 0.521 (inactive) in test [14]; -0.81 (inactive) in [15]; 0.261 (inactive) in test [16]; 0.564 in test [17]; -0.41 (inactive) in test [18]; 0.529 (inactive) in test [19]. For the same compound, in test [20], the z-score is -2.03.

The values are drawn from PubChem BioAssay.
